According to PubChem BioAssay AID743048 (Broad Institute, 2013):
Potency and affinity values are given separately. Active and inactive are the calls of the source. A call without a number means that no potency is given here. The rule behind the calls is not given here.

Target: Paired box protein Pax-2 (Homo sapiens) (UniProt Q02962)
Experiment: inhibitors acting on PAX2 in cells – cell-based, plate reader, dry powder samples, selectivity assay for PAX8 inhibitor project, dose response (AID 743048)
Conditions: Pax2 cell-based reporter; series mostly up to 50 µM

Paired box protein Pax-2 (Homo sapiens), sequence (Q02962 whole entry, looked up): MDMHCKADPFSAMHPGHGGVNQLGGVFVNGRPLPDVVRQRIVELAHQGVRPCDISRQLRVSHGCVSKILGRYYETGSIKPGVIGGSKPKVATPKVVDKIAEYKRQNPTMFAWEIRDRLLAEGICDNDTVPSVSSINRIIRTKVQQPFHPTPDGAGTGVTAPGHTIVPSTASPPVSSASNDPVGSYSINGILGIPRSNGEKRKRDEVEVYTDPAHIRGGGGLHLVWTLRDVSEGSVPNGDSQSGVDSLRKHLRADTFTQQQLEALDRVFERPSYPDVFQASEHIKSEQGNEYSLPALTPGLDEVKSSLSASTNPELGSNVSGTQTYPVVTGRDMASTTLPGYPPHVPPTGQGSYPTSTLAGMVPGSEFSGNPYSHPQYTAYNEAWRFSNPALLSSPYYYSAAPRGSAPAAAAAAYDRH

| Structure (SMILES) | outcome |
| --- | --- |
| O=C(CCS(=O)(=O)c1ccccc1)Nc1nc2ccc(F)cc2s1 | inactive |
| CN(C[C@H]1N[C@@H](CO)[C@@H]1c1ccc(C2=CCCC2)cc1)C(=O)c1ccncc1 | inactive |
| O=C(CCCN1C(=O)/C(=C\c2cccc(Br)c2)SC1=S)Nc1ccccn1 | inactive |
| C[C@H]1CN([C@@H](C)CO)C(=O)CCCn2nncc2CO[C@@H]1CN(C)C(=O)Nc1ccc(-c2cccs2)cc1 | inactive |
| N#C[C@H]1N[C@H](CO)[C@@H]1c1ccc(C#Cc2ccccc2F)cc1 | inactive |
| CN(C[C@H]1N[C@@H](CO)[C@@H]1c1ccc(C2=CCCC2)cc1)C(=O)c1ccc(F)cc1 | inactive |
| COc1cccc2sc(N(CCCN(C)C)C(=O)CCS(=O)(=O)c3ccccc3)nc12 | inactive |
| NS(=O)(=O)c1ccc(CCN2C(=O)/C(=C\c3ccc(Cl)cc3)SC2=S)cc1 | inactive |
| O=C(CCCN1C(=O)/C(=C\c2cccc(Br)c2)SC1=S)Nc1cccnc1 | inactive |
| CC(C)c1cc(C(=O)OCC(=O)N2CCN(C(=O)c3ccco3)CC2)c(O)c(C(C)C)c1 | inactive |
| Cc1ccc(-c2csc(NC3OC(=O)c4ccccc43)n2)cc1 (stereo not given) | inactive |
| N#C[C@@H]1[C@@H](c2ccc(-c3cccc(F)c3)cc2)[C@H](CO)N1C(=O)NC1CCCC1 | inactive |
| O=C1/C(=C/c2cccc(Br)c2)SC(=S)N1CCC(=O)N(CCO)c1ccccc1 | inactive |
| CC1(C)CC(=O)c2sc(NC(=O)CCS(=O)(=O)c3ccccc3)nc2C1 | inactive |
| COc1ccc(-c2cc(C(F)(F)F)nc(S(=O)(=O)CCCC(=O)Nc3cc(C)on3)n2)cc1OC | inactive |
